The supplement of paper PMC11732987, “Enantioselective OTUD7B fragment discovery through chemoproteomics screening and high-throughput optimisation” (Communications Chemistry, 2025)

Experiments:
Test in all cases: log2 ratio of Biotin-Ahx-Ub-VS probe labelling (fragment/DMSO); higher = less target engagement (more negative = stronger competition), active = hit call of the paper (q ≤ 0.05, log2 ratio ≤ -1)
Conditions in all cases: compound concentration: 200 uM; treatment time: 3 h
[1] = biological target: USP34 (UniProt Q70CQ2)
Chain of USP34 (Q70CQ2 whole entry, the tested form may be a part): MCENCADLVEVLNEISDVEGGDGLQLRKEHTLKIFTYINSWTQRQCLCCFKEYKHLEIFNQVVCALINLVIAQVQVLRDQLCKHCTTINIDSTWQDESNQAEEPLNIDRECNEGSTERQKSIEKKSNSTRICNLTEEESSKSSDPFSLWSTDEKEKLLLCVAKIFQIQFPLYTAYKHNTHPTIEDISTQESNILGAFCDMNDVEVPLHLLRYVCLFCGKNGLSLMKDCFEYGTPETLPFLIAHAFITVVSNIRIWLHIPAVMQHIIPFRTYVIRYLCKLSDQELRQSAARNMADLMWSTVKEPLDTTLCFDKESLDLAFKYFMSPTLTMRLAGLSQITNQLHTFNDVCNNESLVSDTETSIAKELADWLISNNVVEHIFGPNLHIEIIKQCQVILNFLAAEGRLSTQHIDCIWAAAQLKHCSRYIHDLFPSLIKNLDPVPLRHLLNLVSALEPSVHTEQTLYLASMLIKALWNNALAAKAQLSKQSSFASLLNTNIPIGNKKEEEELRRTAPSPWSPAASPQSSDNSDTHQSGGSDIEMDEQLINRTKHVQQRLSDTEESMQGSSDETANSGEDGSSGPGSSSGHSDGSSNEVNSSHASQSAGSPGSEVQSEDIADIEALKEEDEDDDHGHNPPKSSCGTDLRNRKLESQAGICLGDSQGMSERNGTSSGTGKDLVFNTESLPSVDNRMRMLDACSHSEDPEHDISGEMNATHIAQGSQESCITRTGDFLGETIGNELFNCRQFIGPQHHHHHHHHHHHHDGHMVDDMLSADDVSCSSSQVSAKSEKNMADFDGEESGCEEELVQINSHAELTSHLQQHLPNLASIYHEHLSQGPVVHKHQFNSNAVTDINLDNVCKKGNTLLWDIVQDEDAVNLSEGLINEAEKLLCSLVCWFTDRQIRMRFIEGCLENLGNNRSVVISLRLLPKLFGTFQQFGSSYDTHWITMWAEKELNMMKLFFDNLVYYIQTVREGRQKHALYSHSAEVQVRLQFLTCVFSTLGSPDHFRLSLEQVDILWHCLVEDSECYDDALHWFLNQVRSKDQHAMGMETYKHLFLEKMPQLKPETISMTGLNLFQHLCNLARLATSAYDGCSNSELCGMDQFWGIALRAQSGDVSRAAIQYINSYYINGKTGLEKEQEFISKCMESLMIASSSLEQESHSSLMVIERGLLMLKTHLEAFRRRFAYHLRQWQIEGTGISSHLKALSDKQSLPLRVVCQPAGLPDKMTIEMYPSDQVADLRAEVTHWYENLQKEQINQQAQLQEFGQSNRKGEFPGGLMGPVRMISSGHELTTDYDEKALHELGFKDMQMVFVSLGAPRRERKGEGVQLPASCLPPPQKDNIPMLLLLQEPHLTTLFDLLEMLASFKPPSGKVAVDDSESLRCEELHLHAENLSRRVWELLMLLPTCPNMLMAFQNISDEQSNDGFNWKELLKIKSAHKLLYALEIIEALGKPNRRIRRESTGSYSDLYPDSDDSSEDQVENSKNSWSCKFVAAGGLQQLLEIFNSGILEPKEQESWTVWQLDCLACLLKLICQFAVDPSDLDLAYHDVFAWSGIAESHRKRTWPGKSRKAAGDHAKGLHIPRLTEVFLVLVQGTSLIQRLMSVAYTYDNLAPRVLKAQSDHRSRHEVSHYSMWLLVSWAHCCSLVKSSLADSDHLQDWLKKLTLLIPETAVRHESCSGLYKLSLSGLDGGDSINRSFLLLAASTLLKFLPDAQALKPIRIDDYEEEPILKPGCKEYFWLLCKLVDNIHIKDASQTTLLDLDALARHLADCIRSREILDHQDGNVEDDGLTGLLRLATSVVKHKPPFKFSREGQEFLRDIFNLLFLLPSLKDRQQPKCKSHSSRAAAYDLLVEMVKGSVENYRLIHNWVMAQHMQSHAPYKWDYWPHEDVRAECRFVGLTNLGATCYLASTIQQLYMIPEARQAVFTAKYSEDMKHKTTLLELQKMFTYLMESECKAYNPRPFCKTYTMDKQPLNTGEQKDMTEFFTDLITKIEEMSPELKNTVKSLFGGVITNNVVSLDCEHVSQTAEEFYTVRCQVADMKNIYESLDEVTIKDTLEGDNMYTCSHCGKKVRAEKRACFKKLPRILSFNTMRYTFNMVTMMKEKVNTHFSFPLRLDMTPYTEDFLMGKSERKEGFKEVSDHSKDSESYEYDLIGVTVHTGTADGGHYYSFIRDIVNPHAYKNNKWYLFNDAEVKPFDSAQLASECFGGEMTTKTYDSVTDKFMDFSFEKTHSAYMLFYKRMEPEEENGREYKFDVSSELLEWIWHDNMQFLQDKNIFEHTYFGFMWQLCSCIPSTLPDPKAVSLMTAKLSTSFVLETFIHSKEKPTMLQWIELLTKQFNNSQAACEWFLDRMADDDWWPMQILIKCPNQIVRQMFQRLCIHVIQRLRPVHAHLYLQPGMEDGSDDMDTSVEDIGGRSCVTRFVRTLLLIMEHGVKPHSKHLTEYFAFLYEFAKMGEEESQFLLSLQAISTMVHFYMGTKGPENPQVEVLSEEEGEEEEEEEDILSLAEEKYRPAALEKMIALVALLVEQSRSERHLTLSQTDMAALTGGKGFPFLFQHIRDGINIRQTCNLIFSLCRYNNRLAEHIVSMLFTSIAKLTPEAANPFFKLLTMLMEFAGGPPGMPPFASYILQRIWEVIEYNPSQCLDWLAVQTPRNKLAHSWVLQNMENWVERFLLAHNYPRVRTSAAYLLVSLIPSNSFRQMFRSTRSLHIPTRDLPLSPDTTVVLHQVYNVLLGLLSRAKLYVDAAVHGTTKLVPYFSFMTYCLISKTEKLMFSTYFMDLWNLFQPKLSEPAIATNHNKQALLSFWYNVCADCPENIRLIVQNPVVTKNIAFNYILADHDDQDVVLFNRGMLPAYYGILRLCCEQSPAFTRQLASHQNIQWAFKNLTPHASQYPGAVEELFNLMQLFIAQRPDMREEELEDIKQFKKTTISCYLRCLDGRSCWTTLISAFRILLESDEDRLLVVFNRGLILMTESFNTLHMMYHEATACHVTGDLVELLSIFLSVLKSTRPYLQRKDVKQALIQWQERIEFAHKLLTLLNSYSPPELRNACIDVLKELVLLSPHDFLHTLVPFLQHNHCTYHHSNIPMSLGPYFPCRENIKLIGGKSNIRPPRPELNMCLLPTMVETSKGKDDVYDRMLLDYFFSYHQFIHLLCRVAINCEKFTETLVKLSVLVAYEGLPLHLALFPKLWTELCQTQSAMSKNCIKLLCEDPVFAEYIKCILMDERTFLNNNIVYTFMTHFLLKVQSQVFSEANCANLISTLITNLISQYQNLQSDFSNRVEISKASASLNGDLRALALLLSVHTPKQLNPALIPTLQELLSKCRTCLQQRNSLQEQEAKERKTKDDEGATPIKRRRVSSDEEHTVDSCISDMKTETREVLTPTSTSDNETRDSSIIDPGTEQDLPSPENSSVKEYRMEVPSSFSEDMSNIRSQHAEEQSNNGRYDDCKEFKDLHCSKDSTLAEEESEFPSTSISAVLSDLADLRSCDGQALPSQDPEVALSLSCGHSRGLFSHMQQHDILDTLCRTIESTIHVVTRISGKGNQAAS
Outline: (§1)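 HEK293T lysate, 495 µg per sample in Tris/CHAPS/IGEPAL buffer with protease inhibitors, was treated in triplicate with fragment at 200 µM or vehicle for 3 h and then with Biotin-Ahx-Ub-VS at 0.5 µM final for 1 h. Labelled DUBs were NeutrAvidin-enriched, digested with LysC and trypsin, and run by diaPASEF LC-MS/MS. Spectronaut label-free quantities were global-median-normalised, and values are average log2 fragment/vehicle ratios by unpaired t-test on proteins with ≥2 unique peptides.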

[2] = biological target: T1, USP36 (UniProt Q9P275)
T1 sequence (whole entry): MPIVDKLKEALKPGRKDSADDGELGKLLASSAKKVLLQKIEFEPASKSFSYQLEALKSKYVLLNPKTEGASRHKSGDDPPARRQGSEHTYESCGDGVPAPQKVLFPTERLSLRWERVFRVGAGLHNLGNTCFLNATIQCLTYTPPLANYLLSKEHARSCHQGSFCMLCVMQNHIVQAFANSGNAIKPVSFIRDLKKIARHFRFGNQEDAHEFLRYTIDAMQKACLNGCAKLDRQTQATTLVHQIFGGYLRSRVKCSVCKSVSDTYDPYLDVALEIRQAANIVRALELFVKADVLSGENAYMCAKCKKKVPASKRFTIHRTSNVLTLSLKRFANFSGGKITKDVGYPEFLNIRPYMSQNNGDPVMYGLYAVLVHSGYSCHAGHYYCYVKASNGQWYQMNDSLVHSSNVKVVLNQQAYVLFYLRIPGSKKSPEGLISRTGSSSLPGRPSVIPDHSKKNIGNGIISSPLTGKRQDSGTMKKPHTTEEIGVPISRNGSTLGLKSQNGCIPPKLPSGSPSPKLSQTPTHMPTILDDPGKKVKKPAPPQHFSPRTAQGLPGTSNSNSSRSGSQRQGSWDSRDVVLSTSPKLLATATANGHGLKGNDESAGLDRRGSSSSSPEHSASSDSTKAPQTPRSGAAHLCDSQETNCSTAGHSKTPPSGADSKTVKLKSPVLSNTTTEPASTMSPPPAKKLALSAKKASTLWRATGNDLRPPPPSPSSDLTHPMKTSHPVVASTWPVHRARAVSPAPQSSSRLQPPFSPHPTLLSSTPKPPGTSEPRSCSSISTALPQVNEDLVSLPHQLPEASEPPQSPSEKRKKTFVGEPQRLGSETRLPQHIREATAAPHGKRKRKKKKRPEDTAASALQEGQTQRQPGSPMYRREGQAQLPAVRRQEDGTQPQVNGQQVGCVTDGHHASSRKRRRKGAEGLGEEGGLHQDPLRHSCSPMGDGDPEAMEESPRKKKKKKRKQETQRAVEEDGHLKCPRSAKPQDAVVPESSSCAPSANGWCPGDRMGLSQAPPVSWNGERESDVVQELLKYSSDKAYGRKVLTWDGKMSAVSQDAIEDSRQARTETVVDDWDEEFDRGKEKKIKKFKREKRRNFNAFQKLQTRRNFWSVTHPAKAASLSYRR
Outline: as §1

[3] = biological target: T2, USP38 (UniProt Q8NB14)
T2 sequence (whole entry): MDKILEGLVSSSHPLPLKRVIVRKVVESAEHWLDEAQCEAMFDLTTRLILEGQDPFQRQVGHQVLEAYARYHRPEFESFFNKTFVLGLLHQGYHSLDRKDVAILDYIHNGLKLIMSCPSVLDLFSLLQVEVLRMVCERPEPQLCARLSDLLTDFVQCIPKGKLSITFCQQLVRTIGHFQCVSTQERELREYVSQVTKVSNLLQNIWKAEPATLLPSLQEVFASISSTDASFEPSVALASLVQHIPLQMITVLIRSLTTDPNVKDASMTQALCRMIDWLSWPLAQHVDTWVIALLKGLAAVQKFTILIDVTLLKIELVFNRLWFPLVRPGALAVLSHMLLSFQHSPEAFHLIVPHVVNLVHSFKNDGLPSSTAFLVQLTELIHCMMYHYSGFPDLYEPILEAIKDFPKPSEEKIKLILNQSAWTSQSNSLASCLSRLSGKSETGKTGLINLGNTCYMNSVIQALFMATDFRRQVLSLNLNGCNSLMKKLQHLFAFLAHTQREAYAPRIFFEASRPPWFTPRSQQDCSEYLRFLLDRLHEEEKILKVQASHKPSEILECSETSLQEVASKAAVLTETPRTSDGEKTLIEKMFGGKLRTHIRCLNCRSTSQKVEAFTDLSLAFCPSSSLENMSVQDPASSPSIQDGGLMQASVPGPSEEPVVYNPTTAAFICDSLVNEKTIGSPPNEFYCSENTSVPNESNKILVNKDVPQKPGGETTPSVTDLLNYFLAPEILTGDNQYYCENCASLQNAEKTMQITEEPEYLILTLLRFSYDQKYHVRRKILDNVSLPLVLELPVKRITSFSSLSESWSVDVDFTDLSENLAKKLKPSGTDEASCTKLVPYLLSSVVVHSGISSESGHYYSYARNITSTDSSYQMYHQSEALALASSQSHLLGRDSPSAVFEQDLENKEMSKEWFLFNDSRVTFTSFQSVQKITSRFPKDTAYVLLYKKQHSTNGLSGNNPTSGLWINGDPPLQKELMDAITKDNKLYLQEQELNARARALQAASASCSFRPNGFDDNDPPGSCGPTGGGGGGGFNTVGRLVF
Outline: as §1

[4] = biological target: T3, USP39 (UniProt Q53GS9)
T3 sequence (whole entry): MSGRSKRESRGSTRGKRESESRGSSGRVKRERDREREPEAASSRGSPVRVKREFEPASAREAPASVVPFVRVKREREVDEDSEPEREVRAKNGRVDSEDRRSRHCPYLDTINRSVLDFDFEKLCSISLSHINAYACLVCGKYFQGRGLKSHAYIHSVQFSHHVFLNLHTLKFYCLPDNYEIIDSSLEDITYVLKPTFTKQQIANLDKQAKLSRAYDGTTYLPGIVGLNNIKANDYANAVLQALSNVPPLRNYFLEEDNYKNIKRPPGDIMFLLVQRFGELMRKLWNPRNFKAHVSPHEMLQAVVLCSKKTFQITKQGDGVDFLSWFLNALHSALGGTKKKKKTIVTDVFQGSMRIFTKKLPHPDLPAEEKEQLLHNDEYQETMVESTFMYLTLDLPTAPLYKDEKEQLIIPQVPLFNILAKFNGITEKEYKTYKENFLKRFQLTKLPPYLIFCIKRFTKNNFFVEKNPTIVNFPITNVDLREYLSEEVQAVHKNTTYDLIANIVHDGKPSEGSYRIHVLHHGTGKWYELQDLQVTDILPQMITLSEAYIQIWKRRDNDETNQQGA
Outline: as §1

[5] = biological target: T4, USP4 (UniProt Q13107)
T4 sequence (whole entry): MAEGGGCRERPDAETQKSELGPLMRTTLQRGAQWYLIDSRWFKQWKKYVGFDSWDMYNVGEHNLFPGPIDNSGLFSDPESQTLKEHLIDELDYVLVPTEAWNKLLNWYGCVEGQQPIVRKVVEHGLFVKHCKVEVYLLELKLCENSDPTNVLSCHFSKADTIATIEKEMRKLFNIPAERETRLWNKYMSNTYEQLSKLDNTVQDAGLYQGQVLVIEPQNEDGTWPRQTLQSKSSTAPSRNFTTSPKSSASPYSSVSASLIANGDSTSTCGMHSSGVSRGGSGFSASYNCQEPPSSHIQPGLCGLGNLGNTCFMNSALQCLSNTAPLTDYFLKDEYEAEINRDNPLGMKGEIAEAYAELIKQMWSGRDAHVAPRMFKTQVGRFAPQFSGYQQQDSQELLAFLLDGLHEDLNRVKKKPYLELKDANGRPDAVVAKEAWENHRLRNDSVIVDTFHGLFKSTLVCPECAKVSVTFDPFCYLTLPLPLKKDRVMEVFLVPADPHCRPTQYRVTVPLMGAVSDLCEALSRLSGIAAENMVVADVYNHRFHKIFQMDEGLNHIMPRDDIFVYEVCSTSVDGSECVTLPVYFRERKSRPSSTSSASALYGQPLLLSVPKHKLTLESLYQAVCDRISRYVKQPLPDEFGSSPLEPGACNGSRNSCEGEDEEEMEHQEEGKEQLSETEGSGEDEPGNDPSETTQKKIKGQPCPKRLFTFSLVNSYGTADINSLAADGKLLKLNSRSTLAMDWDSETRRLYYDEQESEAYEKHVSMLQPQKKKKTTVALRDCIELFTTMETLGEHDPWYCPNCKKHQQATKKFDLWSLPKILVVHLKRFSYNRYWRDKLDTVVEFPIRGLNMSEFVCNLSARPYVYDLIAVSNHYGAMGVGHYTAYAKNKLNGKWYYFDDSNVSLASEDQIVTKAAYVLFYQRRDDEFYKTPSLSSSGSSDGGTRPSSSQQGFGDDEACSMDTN
Outline: as §1

Measured: log2 ratio of Biotin-Ahx-Ub-VS probe labelling

Cl.O=C(CCl)N1CCC(Cc2nccs2)C1 (stereo not given)
inactive: [1] 0.132 | [2] -0.0197 | [3] 0.0569 | [4] 0.0712 | [5] -0.165
